Hits are enriched below; roughly 2.4% of the tested compounds scored in any of these assays.
POLK inh – inhibitors of human DNA polymerase kappa; Potency, µM (top dose mostly 107 µM), for the others: at the top dose activity, negative = inhibition, usual class: inhibitors; purified Pol kappa, fluorescent DNA synthesis assay, 10 min; 400,000 tested, 0.53% active; AID 588579; Q9UBT6; note: % is set by controls: 0 for no effect and ±100 for the full control effect
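Enzyme at 10 nM met test compounds for 15 min at room temperature. Substrate addition (50 nM final) began the reaction, which was monitored by fluorescence at 0 and 10 min.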
FEN1 inh – inhibitors of human flap endonuclease 1; P39748; Recombinant FEN1 flap cleavage, fluorescence, 15 min; Potency, µM (top dose mostly 114 µM), for inactives: at the highest dose activity change, negative = inhibition, hits mostly inhibitors; 390,000 tested, 0.35% active; AID 588795; note: % is set by controls: 0 for no effect and ±100 for the full control effect; nearly all actives have a fitted effect of over 65% in size
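Concentration–response screening of FEN1 (10 nM): 15 min compound preincubation at room temperature, reaction started with 50 nM substrate and read at 0 and 15 min. Corrected, normalized data were fitted by a four-parameter Hill equation.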
WRN helicase inh – blocks human WRN helicase | AID 651768 | Potency, µM (top dose mostly 114 µM), without a hit: at the highest dose activity change, negative = inhibition, actives largely listed as inhibitors | 360,000 tested, 0.46% active | WRN helicase unwinding, fluorescent forked duplex, kinetic; note: % is set by controls: 0 for no effect and ±100 for the full control effect; nearly all actives have a fitted effect of over 55% in size
Target sequence (Q14191 whole entry, looked up): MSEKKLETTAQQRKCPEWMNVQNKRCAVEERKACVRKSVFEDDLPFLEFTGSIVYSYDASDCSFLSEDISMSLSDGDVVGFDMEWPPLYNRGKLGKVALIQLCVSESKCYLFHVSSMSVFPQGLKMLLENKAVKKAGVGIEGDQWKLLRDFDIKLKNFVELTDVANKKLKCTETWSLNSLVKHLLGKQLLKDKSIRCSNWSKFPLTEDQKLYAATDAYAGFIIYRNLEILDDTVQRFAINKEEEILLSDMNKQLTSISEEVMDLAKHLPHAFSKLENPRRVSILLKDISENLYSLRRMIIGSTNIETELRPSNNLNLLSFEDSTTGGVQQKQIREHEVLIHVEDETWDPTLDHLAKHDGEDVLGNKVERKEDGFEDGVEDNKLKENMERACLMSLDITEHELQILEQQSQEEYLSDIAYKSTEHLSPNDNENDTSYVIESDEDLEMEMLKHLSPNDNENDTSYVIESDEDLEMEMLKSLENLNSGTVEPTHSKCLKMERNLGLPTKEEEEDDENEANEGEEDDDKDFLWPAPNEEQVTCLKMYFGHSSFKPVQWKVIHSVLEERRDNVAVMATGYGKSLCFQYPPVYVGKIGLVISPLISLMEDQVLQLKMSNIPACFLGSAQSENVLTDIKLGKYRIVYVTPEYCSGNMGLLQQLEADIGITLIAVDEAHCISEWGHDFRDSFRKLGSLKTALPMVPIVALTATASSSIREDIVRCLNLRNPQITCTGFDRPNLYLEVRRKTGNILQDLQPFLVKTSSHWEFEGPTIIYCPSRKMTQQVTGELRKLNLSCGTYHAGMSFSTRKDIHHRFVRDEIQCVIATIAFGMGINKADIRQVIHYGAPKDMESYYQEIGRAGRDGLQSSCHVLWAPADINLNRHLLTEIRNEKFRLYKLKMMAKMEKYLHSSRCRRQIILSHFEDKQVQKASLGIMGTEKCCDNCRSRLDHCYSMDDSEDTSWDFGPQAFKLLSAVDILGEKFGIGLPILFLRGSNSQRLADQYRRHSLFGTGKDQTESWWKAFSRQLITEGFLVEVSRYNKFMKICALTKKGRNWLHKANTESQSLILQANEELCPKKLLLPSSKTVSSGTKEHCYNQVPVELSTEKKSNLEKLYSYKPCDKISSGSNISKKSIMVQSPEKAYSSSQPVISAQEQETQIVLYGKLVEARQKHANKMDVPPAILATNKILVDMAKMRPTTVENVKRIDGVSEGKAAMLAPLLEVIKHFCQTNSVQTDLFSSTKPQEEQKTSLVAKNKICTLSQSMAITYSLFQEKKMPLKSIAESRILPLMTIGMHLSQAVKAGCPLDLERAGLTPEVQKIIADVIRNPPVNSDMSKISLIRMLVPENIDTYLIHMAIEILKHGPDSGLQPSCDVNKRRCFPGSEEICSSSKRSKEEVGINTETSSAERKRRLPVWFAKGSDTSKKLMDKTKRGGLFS
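Primary qHTS, 1536-well format. 20 nM WRN + compound, 15 min RT; start with 100 nM forked fluorophore/quencher duplex, 2 mM ATP (final); kinetic read ex 525/em 598 nm.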
POLH inh – blocks human DNA polymerase eta activity; recombinant Pol eta, fluorescent DNA replication assay; 390,000 tested, 1.2% active; Potency, µM (doses to about 114 µM), inactives show at the top dose activity change, negative = inhibition, most hits filed as inhibitors; AID 588591; Q9Y253; note: % is set by controls: 0 for no effect and ±100 for the full control effect
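Pol eta at 10 nM preincubated with compounds 15 min at room temperature; reaction started with fluorescent substrate (50 nM final) and read kinetically at 0 and 10 min.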
Pol beta inh – DNA polymerase beta (human) inhibition | P06746 | Pol beta primer extension/strand displacement, fluorescence kinetic | Potency, µM (titrated, usually from 114 µM), without a hit: at the top dose activity change, negative = inhibition, hits mostly inhibitors | 340,000 tested, 1.3% active; note: % is set by controls: 0 for no effect and ±100 for the full control effect
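10 nM enzyme + cpd, 15 min RT; start with substrate 50 nM final; read 0 min and after 10 min RT. Corrected, normalized data; 4-parameter Hill curve fit.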
POLI inh – blocks human DNA polymerase iota activity | Potency, µM (top dose mostly 115 µM), inactives show at the top dose activity, negative = inhibition, actives largely listed as inhibitors | Pol iota fluorescent replication assay, 10 min | Q9UNA4 | AID 588590 | 390,000 tested, 1% active
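Pol iota at 10 nM preincubated 15 min with compounds at room temperature; reaction started with fluorescent substrate, 50 nM final. Fluorescence read kinetically at 0 and 10 min; buffer-only wells as negative control.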
Active calls of the source: *; ! = not confirmed by another sample; [ ] = another dose, or the depositor's remark. Calls come from the whole dose curve; as a rule, active = well fitted curve in the direction sought with a large enough effect; inconclusive = small, poorly fitted or top-dose-only effect, or another doubt; inactive = no such curve, though single readings can be large; an effect the other way counts as inactive or inconclusive. Potency is the fitted concentration of half-maximal effect.

CCc1ccccc1NC(=O)Nc1cc(C(=O)NCc2ccc(C(C)C)cc2)ccc1N1CCCC1 was read as POLK inh -4.8%[60.1 µM], FEN1 inh 33.5%, POLH inh -14.6%, Pol beta inh -1.0% and POLI inh 1.2%.
NCC(O)c1cc(O)c(O)cc1F (centres undefined) was read as POLK inh inconclusive, FEN1 inh -31.6%, WRN helicase inh 4.1%, POLH inh -10.9%, Pol beta inh -12.3%[57.1 µM] and POLI inh 28.2µM*.
Screening O=C1CCC2(O)C3Cc4ccc(O)c5c4C2(CCN3Cc2ccoc2)C1O5 (centres undefined) returned WRN helicase inh -21.5% and POLH inh 28.2µM*.
`CCN(CC)C(=O)c1ccc(NC(=O)c2cccc(C(F)(F)F)c2)cc1` gave POLK inh -10.8%, FEN1 inh 10.9%, WRN helicase inh -0.3%, POLH inh 2.0%, Pol beta inh 15.2% and POLI inh 27.8%.
COc1ccc2oc(=O)c(C(=O)NCCc3c(C)[nH]c4ccc(F)cc34)cc2c1 was read as POLK inh 4.4%, FEN1 inh -19.6%, POLH inh -16.3%, Pol beta inh 23.4% and POLI inh inconclusive.
OC[C@H]1O[C@@H](n2cnc3cc(Cl)c(Cl)cc32)[C@H](O)[C@H]1O was read as POLK inh 10.1%[60.1 µM].
Nc1ccc2ccccc2c1 was read as POLK inh -5.1%, FEN1 inh 12.7%, WRN helicase inh 2.5%, POLH inh -8.3% and POLI inh -12.8%.
For O=S(=O)(Nc1c(O)ccc2ccccc12)c1ccc(F)cc1 the results were POLK inh -20.3%, FEN1 inh inconclusive, WRN helicase inh 50.1µM*, POLH inh -4.9% and POLI inh inconclusive.
For O=C1NC(=S)NC(=O)C1=Cc1ccc(OCC(=O)N2CCCC2)cc1 the results were POLK inh -33.6%, FEN1 inh -16.4%, WRN helicase inh -7.4%, POLH inh inconclusive, Pol beta inh 50.1µM* and POLI inh inconclusive.
COc1ccc(CN2C(=O)NC(=O)/C(=C/c3cc(OC)c(OC)c(OC)c3)C2=O)cc1 was read as POLK inh -7.2%, FEN1 inh -16.1%, WRN helicase inh 44.7µM*, POLH inh 0.7%, Pol beta inh -2.0% and POLI inh 21.2%.
For O=c1c2ccccc2[se]n1-c1ccccc1 the results were POLK inh 10.4%[60.1 µM], FEN1 inh 79.4µM*, WRN helicase inh -17.2%[11.6 µM], POLH inh -6.1%, Pol beta inh 3.16µM*! and POLI inh inconclusive.
For Cn1ccnc1 the results were POLK inh 12.7%[60.1 µM], FEN1 inh inconclusive, POLH inh 3.7%[57.1 µM], Pol beta inh -5.8%[57.1 µM] and POLI inh -8.1%[58.9 µM].
For O=C1C=CC(=O)C(Cl)=C1 the results were POLK inh 15.8µM*.
C#CCN1C(C)=C(C(=O)CCO)[C@@H](c2cccc(-n3oo3)c2)C(C(=O)OC)=C1C was read as POLK inh -11.0%[19.4 µM].
CCOC(=O)c1ccc(N=Cc2c(O)n(-c3ccccc3F)c(=S)[nH]c2=O)cc1 was read as POLK inh -17.4%, FEN1 inh inconclusive, WRN helicase inh 79.4µM*, POLH inh -28.1%, Pol beta inh 30.2% and POLI inh inconclusive.
